Test results as given in the supplement of paper PMC9023506.
Where a name gives a salt, the structure may show the parent alone.

System: Danio rerio larvae (5 dpf)
Experiment: excitability to 1-s acoustic pulses, difference vs DMSO (percentage points (treated minus DMSO)); higher = more of the behaviour than the DMSO vehicle control
Conditions: 10 µM; exposure time: 3 h pre-incubation + 3 h imaging
Experimental: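 5-dpf wild-type zebrafish larvae were imaged in 96-well plates. They were treated with 190 Tocris FDA-approved drugs at 10 µM (1 µl/ml DMSO) for 3 h before and 3 h during imaging at 28.5 °C, 48 larvae per drug. Automated image analysis gave % time moving and optomotor responses. Values are drug group mean minus DMSO vehicle mean (n=844), in percentage points, for 10 behaviours.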

Row | Structure (SMILES) | excitability to 1-s acoustic pulses
1 | O=C(O)CCCc1ccccc1 [Sodium 4-Phenylbutyrate] | 2.04
2 | Nc1nc2[nH]cc(CCc3ccc(C(=O)N[C@@H](CCC(=O)O)C(=O)O)cc3)c2c(=O)[nH]1 [Pemetrexed] | 2.29
3 | CC(=O)Oc1cc2c(s1)CCN(C(C(=O)C1CC1)c1ccccc1F)C2 (stereo not given) [Prasugrel] | 5.57
4 | CC(c1cc2ccccc2s1)N(O)C(N)=O (stereo not given) [Zileuton] | 4.34
5 | NC(=O)OCC(COC(N)=O)c1ccccc1 [Felbamate] | -4.78
6 | COc1cc2nccc(Oc3ccc(NC(=O)C4(C(=O)Nc5ccc(F)cc5)CC4)cc3)c2cc1OC | 17.1
7 | CN1CC2c3ccccc3Oc3ccc(Cl)cc3C2C1 (stereo not given) [Asenapine maleate] | 15
8 | Cc1ccsc1C(=CCCN1CCC[C@@H](C(=O)O)C1)c1sccc1C [Tiagabine hydrochloride] | -9.16
9 | CCN(CC)CCNC(=O)c1c(C)[nH]c(/C=C2\C(=O)Nc3ccc(F)cc32)c1C [Sunitinib malate] | 14.4
10 | Clc1ccccc1C(c1ccccc1)(c1ccccc1)n1ccnc1 [Clotrimazole] | 14
11 | Nc1nc(NC2CC2)c2ncn([C@H]3C=C[C@@H](CO)C3)c2n1 [Abacavir hemisulfate] | -1.97
12 | CC(=O)Nc1ccc(O)cc1 [Acetaminophen] | -2.54
13 | C=CC(=O)N1CCC[C@@H](n2nc(-c3ccc(Oc4ccccc4)cc3)c3c(N)ncnc32)C1 [Ibrutinib] | -2.71
14 | O=c1[nH]c(=O)n([C@H]2C[C@H](O)[C@@H](CO)O2)cc1C(F)(F)F [Trifluorothymidine] | 2.88
15 | O=C(O)c1cc(/N=N/c2ccc(S(=O)(=O)Nc3ccccn3)cc2)ccc1O [Sulfasalazine] | -0.736
16 | COc1cc2ncnc(Nc3ccc(F)c(Cl)c3)c2cc1OCCCN1CCOCC1 [Iressa] | 18
17 | NS(=O)(=O)c1cc2c(cc1Cl)NC(C1CC3C=CC1C3)NS2(=O)=O (stereo not given) [Cyclothiazide] | 0.586
18 | CCOc1nc2cccc(C(=O)O)c2n1Cc1ccc(-c2ccccc2-c2nnn[nH]2)cc1 [Candesartan] | -3.51
19 | CC(C)(C(=O)O)c1ccc(C(O)CCCN2CCC(C(O)(c3ccccc3)c3ccccc3)CC2)cc1 (stereo not given) [Fexofenadine hydrochloride] | -6.48
20 | C[C@H]1O[C@H](O[C@H]2[C@H](O)[C@@H](O)[C@@H](O[C@H]3[C@H](O)[C@@H](O)C(O)O[C@@H]3CO)O[C@@H]2CO)[C@H](O)[C@@H](O)[C@@H]1N[C@H]1C=C(CO)[C@@H](O)[C@H](O)[C@H]1O (stereo not given in full) [Acarbose] | -4.01

Row | Structure (SMILES) | excitability to 1-s acoustic pulses
21 | CC(C)COCC(CN(Cc1ccccc1)c1ccccc1)N1CCCC1 (stereo not given) [Bepridil hydrochloride] | 15
22 | O=C(Nc1c(Cl)cncc1Cl)c1ccc(OC(F)F)c(OCC2CC2)c1 [Roflumilast] | 16.7
23 | COc1c(C)c2c(c(O)c1C/C=C(\C)CCC(=O)O)C(=O)OC2 [Mycophenolic acid] | 0.774
24 | C[C@]12CCC(=O)C=C1CC[C@@H]1[C@@H]2[C@@H](O)C[C@@]2(C)[C@H]1CC[C@]2(O)C(=O)CO [Hydrocortisone] | 1.67
25 | CCCCC(=O)N(Cc1ccc(-c2ccccc2-c2nnn[nH]2)cc1)[C@H](C(=O)O)C(C)C [Valsartan] | -1.54
26 | C#CCN[C@@H]1CCc2ccccc21 [Rasagiline mesylate] | -3.66
27 | CCCC1O[C@@H]2C[C@H]3[C@@H]4CCC5=CC(=O)C=C[C@]5(C)[C@H]4[C@@H](O)C[C@]3(C)[C@]2(C(=O)CO)O1 (stereo not given in full) [Budesonide] | -1.66
28 | CCOC(=O)C1=C(C)NC(C)=C(C(=O)OC)C1c1cccc(Cl)c1Cl (stereo not given) [Felodipine] | -13.3
29 | CN1CCC[C@@H]1Cc1c[nH]c2ccc(CCS(=O)(=O)c3ccccc3)cc12 [Eletriptan hydrobromide] | 3.9
30 | CNCc1ccc(-c2[nH]c3cc(F)cc4c3c2CCNC4=O)cc1 [Rucaparib camsylate] | 12.5
31 | COc1cc([C@@H]2c3cc4c(cc3[C@@H](O[C@@H]3O[C@@H]5CO[C@@H](C)O[C@H]5[C@H](O)[C@H]3O)[C@H]3COC(=O)[C@H]23)OCO4)cc(OC)c1O [Etoposide] | 9.69
32 | CC(=O)Oc1ccccc1C(=O)O [Aspirin] | 10.2
33 | CCCN(CCc1cccs1)[C@H]1CCc2c(O)cccc2C1 [Rotigotine hydrochloride] | 31.3
34 | COC(c1ccccc1)(c1ccccc1)[C@H](Oc1nc(C)cc(C)n1)C(=O)O [Ambrisentan] | -1.87
35 | CCOc1ccccc1OCCN[C@H](C)Cc1ccc(OC)c(S(N)(=O)=O)c1 [Tamsulosin hydrochloride] | 14.9
36 | C=C1[C@H](CO)[C@@H](O)C[C@@H]1n1cnc2c(=O)[nH]c(N)nc21 [Entecavir] | -3.18
37 | Cc1ccc(N(CC2=NCCN2)c2cccc(O)c2)cc1 [Phentolamine Mesylate] | 15.7
38 | CC1=Nc2ccc(Cl)cc2S(=O)(=O)N1 [Diazoxide] | 0.689
39 | NS(=O)(=O)Cc1noc2ccccc12 [Zonisamide] | 2.79
40 | CC(C)(C(=O)c1cccnc1)c1cccnc1 [Metyrapone] | 12.2
